# Data taken from the OligoGym collection.
# Molecular target: TMEM231
# Assay: pooled miR-30 sensor sort-seq; sequence = guide strand
# Conditions: shRNA
# Further: reference of the scale not given here.
row,Sequence,sensor-assay potency score (higher = more potent)
1,TAATCGATAGGAGAAAGTCAGG,-1.54
2,TTCTGAAACACGAAGATCTTGA,0.224
3,AACACGAAGATCTTGATTCTTT,-0.0929
4,TAGGCCACCACAGCTCAGCGGC,-1.06
5,TTACCATCTCCCAGAATCCTGG,-0.723
6,TAGCATTAATCACAAATGGAGC,-1.05

# Molecular target: TMEM42
# Assay: as above
# Conditions: shRNA
row,Sequence,sensor-assay potency score (higher = more potent)
1,TCCATACAGCACATAGCCCAGG,-1.77
2,TAGAACACTGCTGCAGCTGCAC,-0.354
3,TAGAGTTACATGACTGGCTTTT,-0.949
4,TACGCGGTCGCGGACACGGCGC,-1.65
5,TTGAATACGCCCCAAAAGCGGC,-1.46
6,TGGATTAGGGTGAGTCCGCAGA,-1.31
7,TAAACCCATGCTCACCTCGCTG,-1.26
8,AATAAGGAACACTCCTCCCCAC,0.0225
9,TAGCCCAGGAAGGCCGAGCTGA,-1.22
10,TAATACATAAGCATGACACAGA,0.407
11,AAACCCATGCTCACCTCGCTGC,-0.311
12,TTGAAAAAGTCACTGTGACAGA,-0.719

# Molecular target: TMEM70
# Assay: as above
# Conditions: shRNA
row,Sequence,sensor-assay potency score (higher = more potent)
1,TTTCACACCAAACACTGCTCGG,-0.271
2,TACAATCGAATGACATAGCCTT,0.02
3,TAGCATTGTAGGTAATGGCTTT,-0.0699
4,TGGTGAAACACTGTACTCGTTT,-0.765
5,TAACAATCAGTCACTAACGGAA,-0.91
6,TTTTGTAATAAAGTGAAGCAGC,-0.766
7,TAAACAAACATCATTCTCTGGA,0.0797
8,TTAACTAACAGTGATTTTGTTT,-0.473
9,TTAAGAATCGAACATATCCTTC,-0.465
10,TTTAAGAATCGAACATATCCTT,0.136
11,TTAACAATCAGTCACTAACGGA,-0.588
12,TTTATTATAAACAAACATCATT,-1.08

# Molecular target: TMEM8B
# Assay: as above
# Conditions: shRNA
row,Sequence,sensor-assay potency score (higher = more potent)
1,ATAATTGTGTGTGCGCAGCAGC,-0.93
2,TAAGATGCAGACACCACCGCAT,0.345
3,TAGAAGTGGACAGAGAAGGTGT,0.765
4,TGAAGGTGTAGACTGCAGCTTC,-0.202
5,AAGCACTGCTGTCTCTGTCTGT,-0.532
6,TTATCTATGCATGACAGTTTGG,-0.348
7,ATGTAGAAGTAGTTGTCCCGGG,-0.575
8,TGTAGAAGTAGTTGTCCCGGGT,0.134
9,TAGGTGAGCGCATCTGCACTGT,-0.509
10,TAGCTGGTAACCACAGCCCCGG,-1.14
